# Rows were chosen to be rich in hits. Some 7.5% of all compounds tested hit in one or more screens of this group.
# HCMV antiviral: human cytomegalovirus inhibition | HFF cells, HCMV-luciferase reporter, 72 h; stronger effect = lower value | activity change, negative = inhibition, % at 57.5 µM | hit rate 4.5% among 410,000; in the data active = activity change below about -60%; inconclusive = no clear call, values can overlap the other calls; inactive = above about -39%
#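 Two compound doses tested in HFFs infected with HCMV-luciferase, MOI 1 PFU/cell, 72 h at 37C. Lysate luminescence read with OneGlo; data normalized against buffer-only and 10uM Salinomycin inhibitor controls.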
# VACV mCherry inh: inhibitors of vaccinia virus infection (mCherry reporter signal). Vaccinia virus mCherry reporter infection, fluorescence. Potency, µM (titrated, usually from 36.5 µM), actives largely listed as inhibitors. hit rate 0.63% among 310,000; calls by dose curve; tested in A549 cells; also: nearly all actives have a fitted effect of over 35% in size
# Giardia FBPA inh: blocks Giardia fructose-bisphosphate aldolase activity; Potency, µM (top dose mostly 59.6 µM), actives largely listed as inhibitors; hit rate 0.71% among 290,000; purified Giardia FBPA; also: nearly all actives have a fitted effect of over 55% in size
# Target sequence (A8B2U2 whole entry, looked up): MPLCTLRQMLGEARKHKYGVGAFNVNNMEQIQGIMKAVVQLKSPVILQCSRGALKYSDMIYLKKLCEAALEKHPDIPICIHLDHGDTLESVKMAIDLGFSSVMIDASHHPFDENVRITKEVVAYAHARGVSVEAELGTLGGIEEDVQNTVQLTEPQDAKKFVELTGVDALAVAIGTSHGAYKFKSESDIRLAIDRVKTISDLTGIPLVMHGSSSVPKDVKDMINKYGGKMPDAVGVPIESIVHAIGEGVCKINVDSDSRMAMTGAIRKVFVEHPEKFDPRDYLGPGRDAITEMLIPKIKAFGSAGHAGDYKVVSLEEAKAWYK
#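 40 nM FBPA preincubated 10 min at RT with compound (up to 57.5 uM final), then substrate plus GAPDH/TPI/NAD/arsenate coupling and diaphorase/resazurin added. Fluorescence read after 20 min at RT, 525/598 nm.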
# Vaccinia Venus: vaccinia inhibition (Venus reporter) | Potency, µM (doses to about 36.5 µM), actives largely listed as inhibitors | hit rate 0.46% among 330,000 | Vaccinia virus Venus reporter expression, fluorescence; calls by dose curve; tested in A549 cells; also: nearly all actives have a fitted effect of over 30% in size
# FMDV antiviral: blocks foot and mouth disease virus | FMDV antiviral cell-based qHTS | Potency, µM (titrated, usually from 57.9 µM), hits mostly inhibitors | hit rate 1.2% among 410,000 | AID 1159524; calls by dose curve; tested in HEK293T cells; also: read-out not given here; nearly all actives have a fitted effect of over 45% in size
# HCV inhibitor: HCV inhibition | hit rate 3.4% among 340,000 | AID 651820 | Potency, µM (top dose mostly 41.8 µM), usual class: inhibitors | Huh7.5.1 HCVcc-Cre infection, luciferase reporter, 44 h
#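 Infectious HCV cell culture screen: compound-treated cells (1,000/well, pre-plated 4 h) are infected with HCVcc-Cre at roughly 0.5 moi and grown 44 h. Infection is quantified by luciferase signal after 15 min substrate incubation at room temperature.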
# A number is an active result; – = inactive; ? = inconclusive; · = no result given; ! = not active in a repeat; [ ] = dose if it differs, or a comment. Unless noted, calls follow the shape of the dose curve; as a rule, active = well fitted curve in the direction sought with a large enough effect; inconclusive = small, poorly fitted or top-dose-only effect, or another doubt; inactive = no such curve, though single readings can be large; an effect the other way counts as inactive or inconclusive.
SMILES,HCMV antiviral,VACV mCherry inh,Giardia FBPA inh,Vaccinia Venus,FMDV antiviral,HCV inhibitor
COc1ccccc1C(=O)/C=C/c1ccc(N2CCCCC2)c([N+](=O)[O-])c1,-80,?,–,?,35µM,11µM
CC(C)c1ccc(-n2c(-c3ccccc3)c[n+]3c2CCc2ccccc2-3)cc1,-98,?,–,?,11µM,?
O=C1CCC[C@H]2[C@@H](Cc3ccccc3)[C@H](N(Cc3ccccc3)Cc3ccccc3)CC[C@]23CCCN13,–,·,·,·,·,·
O=C(O)CCCCCn1c(SCC(=O)N2CCCC2)nc2ccsc2c1=O,–,·,–,·,–,–
COc1ccc(C(CC(=O)N2CCCC2)c2c(OC)cc(OC)c3ccc(=O)oc23)cc1 (stereo not given),–,–,–,–,–,2.8µM
COc1ccc(CCNC2=C(Cl)C(=O)N(CCc3ccc(OC)c(OC)c3)C2=O)cc1OC,–,–,–,–,10µM,2.51µM
CC(=O)c1cccc(NS(=O)(=O)c2ccc(C(=O)Nc3ccccc3)cc2)c1,-76,–,·,–,–,4.5µM
CCOC(=O)C1=C(C)NC2=C(C(=O)CCC2)C1c1ccsc1 (stereo not given),·,·,–,·,·,·
O=C(NCc1cccnc1)/C(=C\c1ccc(-c2cccc(Cl)c2)o1)S(=O)(=O)c1ccccc1,-103,11µM,–,10µM,18µM,?
COc1ccc(C(=O)N/N=C/C23CC[C@@H](O)CC2(O)CC[C@@H]2[C@@H]3CCC3(C)C(C4=CC(=O)OC4)CCC23O)cc1 (stereo not given in full),-82,·,–,·,?,–
Cc1cccc(CSc2nc3c(cc2C#N)CN(C)CC3)c1,–,–,–,–,–,14µM
COc1ccc(C(CC(=O)N2CCCC(C)C2)c2c(OC)cc(OC)c3c(-c4ccccc4)cc(=O)oc23)cc1 (stereo not given),-68,–,–,?,–,?
Cc1[nH]c(=O)[nH]c(=S)c1C(=O)Nc1ccc(Cl)c(Cl)c1,–,·,·,·,–,–
Cc1c(C(=O)NCCN2CCOCC2)oc2ccc(S(=O)(=O)N3CCCCCC3)cc12,-100,–,–,–,–,–
O=[N+]([O-])c1cccc(S(=O)(=O)NCc2ccncc2)c1,?,?,–,–,?,13µM
O=C(c1cccnc1)N1CCC2CC1c1c(Cl)cccc12 (stereo not given),–,–,·,–,–,·
Cc1c(C(=O)Nc2ccc(F)cc2)oc2ccc(S(=O)(=O)N3CCC4(CC3)OCCO4)cc12,-63,·,–,·,22µM,4.5µM
COCCCNC(=O)c1oc2ccc(S(=O)(=O)N3CCOCC3)cc2c1C,–,–,–,–,–,–
N#CN=c1snc(-c2ccccc2)n1-c1ccc(Br)cc1,·,3.2µM,·,?,·,·
Cc1cc(C)c(C)c(S(=O)(=O)N2CCN(c3ccccn3)CC2)c1C,–,·,–,·,–,?
COc1ccc(S(=O)(=O)Nc2ccc3c(c2)CCC3)cc1,?,–,–,–,–,?
COc1ccc(CCNC(=O)C2c3ccccc3C(=O)N2CCC(C)C)cc1OC (stereo not given),–,·,–,·,–,–
Cc1ccc(C(=O)N/C(=C\c2ccc(-c3cc(Cl)ccc3Cl)o2)C(=O)NCc2cccnc2)cc1,–,·,–,?,–,10µM
O=S(=O)(Nc1cc(S(=O)(=O)N2CCOCC2)ccc1Cl)c1ccccc1,–,–,·,–,–,–
COc1ccccc1C(=O)NC(=O)CSc1nnc(C)s1,–,–,·,–,–,–
SMILES,HCMV antiviral,VACV mCherry inh,Giardia FBPA inh,Vaccinia Venus,FMDV antiviral,HCV inhibitor
COc1ccc(-c2cn3nc(N4CCC(C(=O)Nc5ccccc5OC)CC4)sc3n2)cc1,–,–,·,–,–,·
CCOCCCNC(=S)NCCNc1nc2ccc(C)cc2cc1C#N,–,–,–,–,–,?
O=[N+]([O-])c1cc(-c2nc(-c3ccccc3)no2)ccc1N1CCCCC1,-87.9,–,·,–,–,·
COC(=O)c1c(C)oc2ccc(N(C(=O)c3ccncc3)S(=O)(=O)c3ccc(C)cc3C)cc12,-92,–,–,?,?,1.6µM
Cc1ccccc1NC(=O)C(Cl)=C(Cl)Cl,-78,?,–,–,?,?
CC(C)(C)n1nnnc1C(c1cccs1)N(Cc1cccnc1)Cc1ccccc1Cl (stereo not given),–,·,–,·,–,10µM
COc1ccc(-c2cnc(N)nc2-c2ccc(OCc3ccccc3)cc2O)cc1,–,?,–,?,?,?
CCOc1ccc(S(=O)(=O)NCCC(=O)NCc2ccncc2)cc1,–,–,·,–,–,–
O=[N+]([O-])c1cc(S(=O)(=O)Nc2cccc(Cl)c2)ccc1N/N=C/c1ccc(N2CCOCC2)cc1,–,·,–,·,–,–
CCCNC(=O)Cn1c(=O)c2cccn2c2cccnc21,-80.6,–,·,–,–,·
COc1ccc(CN2C(=NC(=O)C3CCCCC3)SC3CS(=O)(=O)CC32)cc1 (stereo not given),–,–,·,–,–,–
CCCCCCC(=O)Nc1c2c(nc3ccccc13)N(C)CC2,–,–,–,–,–,–
CCCN(Cc1nnc(-c2ccccc2Cl)o1)C(=O)c1cc(S(=O)(=O)N2CCOCC2)ccc1F,–,–,·,–,–,?
Cc1ccc(/C=C2/C(=O)NC(=O)N(CCc3ccc(F)cc3)C2=O)o1,–,·,–,–,25µM,–
O=C(NCc1ccco1)c1ccc2sc([C@@H]3O[C@H](CO)[C@H](O)[C@H](O)[C@H]3O)nc2c1,–,–,·,–,–,·
CC(C)(CO)NC(=O)c1cnn(-c2ncc3c(n2)-c2ccccc2CC3)c1C1CC1,·,–,·,–,–,·
COc1ccc(C(CC(=O)N2CCCC2)c2c(OC)cc(OC)c3c(-c4ccccc4)cc(=O)oc23)cc1 (stereo not given),–,–,–,?,–,?
S=C(Nc1ccccc1)N1CCN(C(=S)c2ccccc2)CC1,-102,–,–,–,–,–
CN(C)c1ccc(C(=O)N/N=C/C23CC[C@@H](O)CC2(O)CC[C@@H]2[C@@H]3CCC3(C)C(C4=CC(=O)OC4)CCC23O)cc1 (stereo not given in full),-99,·,–,·,?,–
CCCS(=O)(=O)c1cnc(C2COc3ccccc3O2)nc1N (stereo not given),-88,–,–,–,35µM,–
COc1cc(Nc2nccc3[nH]c(-c4cccc(C(F)(F)F)c4)nc23)cc(OC)c1OC,–,·,·,·,·,·
C=CC[C@@H]1C=C[C@H](O/N=C(\C)CCN2CCc3nc(CC)c(CC)cc3C2)[C@H](CO)O1,·,·,–[12.9 µM],·,·,·
CCc1nn2c(=O)c(S(=O)(=O)Nc3ccc(C(C)C)cc3)c(C)nc2s1,-64!,–,–,–,–,–
COC(=O)C1=Nc2ccccc2/C1=C\c1c(O)n(-c2ccc(Br)cc2)c(=O)[nH]c1=O,–,–,–,–,20µM,?
CC(C)(C)c1ccc(NC(=S)NCc2cccnc2)cc1,–,·,–,·,–,32µM
CCN(CC)C(=O)CSc1nc2cc(OC)c(OC)cc2c(=O)n1Cc1ccc(Cl)cc1,-78,·,–,·,–,?
O=C(Nc1ccc(-n2cc(Br)cn2)cc1)c1ccncc1,–,·,–,·,–,?
O=C(O)c1cccc(NS(=O)(=O)c2ccc(-c3ccc(S(=O)(=O)Nc4cccc(C(=O)O)c4)cc3)cc2)c1,-72,–,–,–,–,–

# Assay outcomes as filed in PubChem.
